Here are results for 39 compounds from PubChem BioAssay (NCATS).

Each structure is given as a SMILES string. Results filed as inconclusive are left out. The source made the active and inactive calls. The call rests on the fitted dose curve; in most records, active means well fitted inhibition curve with a large enough effect; inconclusive means small, poorly fitted or top-dose-only effect; inactive means flat fitted curve, though single readings scatter.
On the % scale 0 is the no-effect control and ±100 the full control effect; potency means the concentration at half of the fitted maximal effect.

This experiment can be described thus: P-glycoprotein substrates identified in KB-8-5-11 adenocarcinoma cell line, qHTS therapeutic library screen (AID 1346987). Further: nearly all actives have a fitted effect of over 65% in size. The conditions noted are these: KB-8-5-11 (P-gp overexpressing) viability, CellTiter-Glo, 72 h; series mostly up to 44.5 µM; activity change, negative = cytotoxicity: at the top concentration. The procedure, abridged: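 Steps: plate 500 KB-8-5-11 cells/well in DMEM + 10% FCS (colchicine removed); pin compounds in dose-response; incubate 72 h, 37 degree C, 5% CO2; add CellTiter-Glo, 5 min; read luminescence.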
As to `CC(C)(C(=O)NCC(F)(F)C(F)(F)F)C(=O)NC1C(=O)Nc2ccccc2-c2ccccc21` (centres undefined), the Potency was 4.61 µM (active). `COc1ccc(/C=C/C(=O)O[C@@H]2[C@@H](O)[C@H](C)O[C@@H](O[C@H]3[C@@H]4C=CO[C@@H](O[C@H]5O[C@@H](CO)[C@H](O)[C@@H](O)[C@@H]5O)[C@@H]4[C@@]4(CO)O[C@@H]34)[C@@H]2OC(C)=O)cc1`: the “activity change, negative = cytotoxicity” value was 0.504% [at 17.3 µM] (inactive). Take `COc1ccc(-c2cnc(-c3cccc4c3-c3ccccc3C4=O)o2)cc1`: the Potency is 0.0893 µM (active). With `C[C@@H]1CC[C@]2(C(=O)O[C@@H]3O[C@H](CO)[C@@H](O)[C@H](O)[C@H]3O)CC[C@]3(C)C(=CCC4[C@@]5(C)C[C@@H](O)[C@H](O)[C@](C)(C(=O)O)C5CC[C@]43C)[C@@H]2[C@]1(C)O` (some centres undefined), the “outcome” value was “inactive [at 17.3 µM]”.

For the compound `CN(C)C1CCN(C(=O)c2ccc(NC(=O)Nc3ccc(-c4nc(N5CCOCC5)nc(N5CCOCC5)n4)cc3)cc2)CC1`, the “activity change, negative = cytotoxicity” value is -11.8% (inactive). As to `C[C@]1(CO)CCC[C@]2(C)C3=C(CCC12)COC3` (some centres undefined), the call was inactive. For `COc1ccc([C@@]2(O)c3c(ccc4c3OC(C)(CCC=C(C)C)C=C4)NC(=O)[C@@H]2OC)cc1` (some centres undefined), the “activity change, negative = cytotoxicity” value was 0.889% [at 17.3 µM] (inactive).

As to `O=C1CC2(CCCC2)[C@H](O)C(=O)N1CCCCN1CCN(c2ncccn2)CC1`, the “activity change, negative = cytotoxicity” value was -18.7% (inactive).

Turning to `CC12CCC(OC3OC(CO)C(O)C(OC4OC(CO)C(O)C(O)C4O)C3O)CC1CCC1C2CCC2(C)/C(=C3/COC(=O)C3)CCC12O` (centres undefined), the “activity change, negative = cytotoxicity” value was 4.78% [at 17.3 µM] (inactive). Turning to `COC(=O)C1=CO[C@@H](O[C@@H]2O[C@H](CO)[C@@H](O)[C@H](O)[C@H]2O)[C@@H]2C(CO)=CC[C@]12O`, the “activity change, negative = cytotoxicity” value is 1.51% [at 17.3 µM] (inactive). Still for that read-out and setting: under `CCN(CC)Cc1ccc(C(=O)N(CCc2ccccc2OC)[C@@H]2CCNC2)cc1` stands 6.96% [at 17.3 µM] (inactive). In the case of `O=C(N/N=C/c1ccc(O)c(O)c1)c1cc2ccccc2cc1O`, the “activity change, negative = cytotoxicity” value is -2.1% [at 17.3 µM] (inactive).

For `CC(C)C(NC(=O)c1ccc2ccccc2n1)C(=O)NC(CC(=O)O)C(=O)COc1c(F)cccc1F` (centres undefined), the result was inactive. Regarding `CC(C)c1cc(CNc2nc(Nc3cc(C4CC4)[nH]n3)cc(N3CCN(C)CC3)n2)on1`, the Potency was 5.8 µM (active). Take `O=C1CCC=CC1(O)C(=O)OCc1ccccc1O[C@@H]1O[C@H](CO)[C@@H](O)[C@H](O)[C@H]1O` (some centres undefined): the “activity change, negative = cytotoxicity” value is -6.72% [at 17.3 µM] (inactive). The same measure, in the same setting: under `COc1ccc(C2=N[C@@H](c3ccc(Cl)cc3)[C@@H](c3ccc(Cl)cc3)N2C(=O)N2CCNC(=O)C2)c(OC(C)C)c1` stands 4.25% (inactive). With `CCN1CCN(Cc2ccc(NC(=O)c3ccc(C)c(/C=C/c4cnc5[nH]ccc5c4OC)c3)cc2C(F)(F)F)CC1`, the Potency is 23.1 µM (active). For `Oc1ccc(CNc2ccccc2F)c2cccnc12`, the Potency was 6.51 µM (active).

For `CC(=O)O[C@@H]1[C@H](O)[C@@H](O[C@@H]2O[C@@H](C)[C@H](O[C@@H]3OC[C@@H](O)[C@H](O[C@@H]4OC[C@@H](O)[C@H](O)[C@H]4O)[C@H]3O)[C@@H](O[C@@H]3O[C@H](CO)[C@@H](O)[C@H](O)[C@H]3O)[C@H]2O)[C@H](OC(=O)[C@]23CCC(C)(C)C[C@H]2C2=CCC4[C@@]5(C)CC[C@H](O[C@@H]6O[C@H](C(=O)O)[C@@H](O)[C@H](O[C@@H]7OC[C@@H](O)[C@H](O)[C@H]7O)[C@H]6O[C@@H]6O[C@H](CO)[C@H](O)[C@H](O)[C@H]6O)[C@@](C)(C=O)C5CC[C@@]4(C)[C@]2(C)CC3)O[C@@H]1C` (some centres undefined), the activity change, negative = cytotoxicity is 9.26% [at 5.11 µM] (inactive). On the same count and under the same terms, under `O=C(/C=C/c1ccc(O)cc1)OC1[C@H](O)CC(O)(C(=O)O)C[C@H]1O` (some centres undefined) stands 2.39% (inactive).

With `C=CCC1=C[C@]2(OC)[C@H](C)[C@@H](c3ccc(O)c(OC)c3)O[C@]2(OC)CC1=O`, the call was inactive.

For `CC(Oc1cc(-n2cnc3ccc(CN4CCN(C)CC4)cc32)sc1C(N)=O)c1ccccc1C(F)(F)F` (centres undefined), the Potency was 2.59 µM (active). Consider `CC(=O)OC12COC1CC(O)C1(C)C(=O)C(O)C3=C(C)C(OC(=O)C(O)C(NC(=O)OC(C)(C)C)c4ccccc4)CC(O)(C(OC(=O)c4ccccc4)C21)C3(C)C` (centres undefined), for which the Potency is 0.164 µM (active). Consider `C=C(C(=O)OC)C1C(O)CC2(C)C(=O)CCC(O)(CO)C2C1O` (centres undefined), for which the result was inactive. `O=C(NCc1ccccn1)Nc1nnc(-c2ccco2)o1`: the “activity change, negative = cytotoxicity” value was -3.61% (inactive). Still for that read-out and setting: under `COc1ccc2c(OC)c3ccoc3nc2c1OC` stands -20.1% (inactive). With `CO/N=C(/C(=O)N[C@@H]1C(=O)N2C(C(=O)O)=C(Cn3ccc(=N)n3CCO)CS[C@H]12)c1csc(N)n1`, the call was inactive. For `FC(F)(F)c1ccc(Nc2nc(-c3c(C(F)(F)F)nc4ccccn34)cs2)cc1`, the Potency is 0.461 µM (active). On to `Cc1c(NC(=O)c2cc(C(N)=O)nc3cc(F)ccc23)c(C(F)(F)F)nn1Cc1ccc(C#N)cc1`, for which the “activity change, negative = cytotoxicity” value was -6.76% [at 17.3 µM] (inactive).

Turning to `CC12CCC(OC3OC(CO)C(O)C(OC4OC(CO)C(O)C(O)C4O)C3O)CC1=CCC1C2CCC2(C)/C(=C3/COC(=O)C3)CCC12O` (centres undefined), the “activity change, negative = cytotoxicity” value is -2.53% [at 17.3 µM] (inactive). With `COc1ccc(C(=O)n2c(C)c(Cc3cccc(O[C@@H](C)C(=O)O)c3)c3cc(OC(F)(F)F)ccc32)cc1`, the “activity change, negative = cytotoxicity” value was 2.45% (inactive). For `COc1cccc2cc3c(c(O[C@@H]4O[C@H](CO[C@@H]5O[C@H](CO)[C@@H](O)[C@H](O)[C@H]5O)[C@@H](O)[C@H](O)[C@H]4O)c12)C(C)OC3=O` (some centres undefined), the “activity change, negative = cytotoxicity” value is -0.811% [at 17.3 µM] (inactive). For the compound `C/C=C/c1ccc(O[C@@H]2O[C@H](CO)[C@@H](O)[C@H](O)[C@H]2O)c(OC)c1`, the “activity change, negative = cytotoxicity” value is -12.3% (inactive). Take `CC(=O)OC1CC2(C)C3=CCC4(C)C5C(O)C(O)C(C(C)C)C5(C)CCC4(C)C3CCC2C(C)(C)C1OC1OC(CO)C(O)C(O)C1O` (centres undefined): the “outcome” value was “inactive [at 17.3 µM]”.

On to `NC(=O)c1cccc(-c2cc(OC(=O)NC3CCCCC3)ccc2O)c1`, for which the “activity change, negative = cytotoxicity” value was -7.82% (inactive). For `CC(C)=CCC/C(C)=C/CC/C(C)=C/COC1OC(COC2OCC(OC3OCC(O)C(O)C3O)C(O)C2O)C(O)C(OC2OC(C)C(OC3OC(C)C(OC4OCC(OC5OC(C)C(O)C(O)C5O)C(O)C4O)C(O)C3O)C(O)C2O)C1O` (centres undefined), the activity change, negative = cytotoxicity is 7.18% [at 9.29 µM] (inactive).

In the case of `CN(CCc1ccc(Nc2ncc(-c3cccnc3)s2)cc1)Cc1ccccc1`, the “activity change, negative = cytotoxicity” value is -26.2% (inactive). For the compound `CN=C(N)NCCCCC/C=C(/C)CC(C)C1OC(=O)C(C)C(O)/C=C/C(C)C(O)CC(O)C(C)C(O)CCC(C)C(O)CC2(O)OC(CC(OC(=O)CC(=O)O)CC(O)CC(O)C(C)C(O)/C(C)=C/CCC1C)CC(O)C2O` (centres undefined), the outcome is “inactive [at 9.29 µM]”. As for `C[C@@H]1CC[C@]2(C(=O)O)CC[C@]3(C)C(=CCC4[C@@]5(C)C[C@@H](O)[C@H](O)[C@@](C)(CO)C5CC[C@]43C)C2[C@]1(C)O` (some centres undefined), the “activity change, negative = cytotoxicity” value was 0.128% [at 17.3 µM] (inactive).
